# According to PubChem BioAssay AID588726 (The Scripps Research Institute Molecular Screening Center, 2011):
# Out of some 360,000 compounds screened, about 8,200 (2.3%) were called active. Only a selection was taken, and actives are over-represented in it overall. A number with no mark means an inactive call. Cut-off read from the data, not from the text of the source: active = inhibition above about 27%; inactive = the rest.
# Molecular target: Fructose-bisphosphate aldolase (Mycobacterium tuberculosis (strain ATCC 25618 / H37Rv)) (UniProt P9WQA3)
# Sequence (P9WQA3 whole entry, looked up): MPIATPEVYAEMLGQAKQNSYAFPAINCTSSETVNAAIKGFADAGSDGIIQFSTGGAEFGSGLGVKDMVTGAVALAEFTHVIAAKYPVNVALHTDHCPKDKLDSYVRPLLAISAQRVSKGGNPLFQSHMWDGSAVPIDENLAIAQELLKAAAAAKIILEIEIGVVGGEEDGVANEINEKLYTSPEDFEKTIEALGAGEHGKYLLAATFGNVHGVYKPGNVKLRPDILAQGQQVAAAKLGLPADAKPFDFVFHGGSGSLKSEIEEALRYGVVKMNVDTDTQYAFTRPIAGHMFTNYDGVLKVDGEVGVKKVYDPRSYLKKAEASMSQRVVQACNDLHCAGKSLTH
# Assay: Mtb FBA enzyme inhibitors, primary screen, biochemical, fluorescence, strain H37Rv (AID 588726);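 note: 0% = vehicle and 100% = reference inhibitor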
# Settings: purified M. tuberculosis FBA, fluorescence read-out, at 1 µM, hits give high values
row,SMILES,inhibition
1,CCOCCCNC(=O)C(NC(=O)CNC(=O)c1ccccc1)c1ccc(OC)cc1 (stereo not given),-0.07%
2,O=c1cc(C(F)(F)F)[nH]c(=O)n1C1CCCCC1,-0.44%
3,CC(=O)Nc1ccc(-c2cn3cccnc3n2)cc1,"566% [above what the read-out allows, likely interference] (active)"
4,CCN(CC)c1ccc(NC(=O)C2CCC(CNc3c(N4CCCC4)c(=O)c3=O)CC2)c(C)c1 (stereo not given),-0.83%
5,CCN(CC)C(=O)C1=C(C)N(Cc2ccc(F)cc2)C(=O)C(CC(=O)NC2CCCC2)C1 (stereo not given),-1.29%
6,COc1cc(Br)cc(/C=N/c2ncn[nH]2)c1O,-0.39%
7,COc1ccc2c(c1OC)C(=O)N(c1ccc(O)cc1)C2,-2.29%
8,Cn1c(CCc2ccccc2)nnc1SCC(N)=O,-0.79%
9,Cc1cccc(-n2cc(CN3CCN(C(=O)c4ncn[nH]4)CC3)c(-c3cccc(F)c3)n2)c1,-3.35%
10,CC(C)CN1CCNC(=O)C1CC(=O)N(C)CC1CCOCC1 (stereo not given),91.2% (active)
11,COc1ccc(-n2cc(CN(C)Cc3n[nH]c(=O)[nH]3)c(-c3cccc(F)c3)n2)cc1,33.1% (active)
12,COc1cc2c(cc1OC)C(C)N(S(=O)(=O)c1cnc(Cl)c(Cl)c1)CC2 (stereo not given),-4.46%
13,CC(C)Cn1c(N)c(C(=O)COC(=O)C2CCCN2C(=O)c2cccs2)c(=O)n(C)c1=O (stereo not given),2.37%
14,c1cnc(N2CCN(c3ccc4ccccc4n3)CC2)nc1,2.95%
15,COc1ccc(S(=O)(=O)Nc2ccc3oc(C)c(C(C)=O)c3c2)cc1,0.55%
16,COc1ccc(CCNc2ncnc3c2nnn3Cc2ccccc2)cc1,0.68%
17,COCCC(=O)Nc1ccc2c(c1)CN(C(=O)CCOC)CC2,2.39%
18,CCOc1ccc(C(=O)Nc2c3c(nn2-c2ccccc2)CS(=O)(=O)C3)cc1,0.76%
19,COc1ccccc1OCC(=O)OCc1cc(-c2ccco2)on1,2.93%
20,CCOC(=O)c1ccc(-c2ccc3ncnc(N(C)Cc4sccc4C)c3c2)o1,171% (active)
21,Cc1cc(C(=O)OCC(=O)Nc2ccc(F)c(F)c2)c(C)o1,0.1%
22,Cc1csc2nc(O)c(C(=O)NCCN3CCOCC3)c(=O)n12,0.68%
23,CCOc1ccc2nc(C(=O)N3CCCC(C)C3)sc2c1 (stereo not given),0.22%
24,COc1cc(C2C(C#N)=C(C)NC3=C2C(=O)CC(C)(C)C3)ccc1O (stereo not given),0.13%

row,SMILES,inhibition
1,COc1ccc(-c2ccc(CCC(=O)O)n2NC(=O)c2ccc(C(C)(C)C)cc2)cc1,3.01%
2,CC1=C(C(=O)N2CCOCC2)CC(CC(=O)NCc2cccs2)C(=O)N1CCCN1CCCC1=O (stereo not given),2.87%
3,COc1ccc(/C=C/C(=O)OCC(=O)Nc2cccc(Oc3ccccc3)c2)c(OC)c1,-1.32%
4,COc1ccc(C2CC(=O)NC(=O)C2)cc1,0.31%
5,Cc1ccc(S(=O)(=O)N2C[C@]3(O)C[C@@H]4C(=O)N(c5ccccc5)C(=O)[C@@H]4C[C@]3(OC(=O)NC3CC3)C2)cc1,0.49%
6,Cc1ccc(C(C(=O)NC2CCCCC2)N(C(=O)c2csnn2)C2CC2)o1 (stereo not given),1.93%
7,COc1ccc(OC)c(NC(=O)Cn2c(=O)oc3ccccc32)c1,-2.86%
8,Cc1cc(C(=O)NC2CCN(Cc3ccccc3)CC2)n[nH]1,0.08%
9,COC(=O)c1c(C)oc2ccc(N(C(=O)Oc3ccccc3)S(=O)(=O)c3ccccc3)cc12,-6.44%
10,CCCCc1cc(=O)oc2c(C)c(OCC(=O)N3CCC(C(N)=O)CC3)ccc12,13.9%
11,Cc1cc(C)cc(NC(=O)CSCc2cnn(-c3ccccc3)c2-n2cccc2)c1,-1.78%
12,COc1cccc(NC(=O)CN(C)C(=O)/C=C/c2cc(OC)ccc2OC)c1,57.2% (active)
13,CCCCNc1c(-c2cccc(Sc3ccc(OC)cc3)c2)nc2ccccn12,40.1% (active)
14,COCCCNS(=O)(=O)c1cccc(S(=O)(=O)c2cccc(S(=O)(=O)NCCCOC)c2)c1,0.27%
15,COc1ccc(Cc2cc(-c3ccc(F)cc3)n[nH]c2=O)cc1,-0.22%
16,CCc1c(C)c2ccc(OC3CCCCC3=O)cc2oc1=O (stereo not given),90.5% (active)
17,Cc1ccnc(NC(=O)C2CCN(S(=O)(=O)c3c(C)c(C)cc(C)c3C)CC2)c1,1.99%
18,CSCC[C@H](NC(=O)N1CCn2c1nc1ccccc12)C(=O)NC1CCCCC1,-1.03%
19,CCOc1ccc(-c2nnc(-c3ccco3)o2)cc1,54% (active)
20,CCS(=O)(=O)Nc1ccc(C2=NN(C(C)=O)C(c3cccs3)C2)cc1 (stereo not given),"591% [above what the read-out allows, likely interference] (active)"
21,CN(Cc1ccccc1)CC(O)COc1ccc(CNCc2cc3ccccc3s2)cc1 (stereo not given),0.16%
22,C=CCC1(C(=O)N(C)Cc2ccccc2)CCN(C(=O)OC(C)(C)C)CC1,-0.41%
23,C=CCOc1c2ccc(C(=O)N(CC)c3ccc(OC)cc3)cc2nn1C,17.6%
24,CSc1cccc(NC(=S)N(C(C)C)C(C)c2ccccn2)c1 (stereo not given),0.95%

row,SMILES,inhibition
1,Cc1cccc(C)c1N1C(=O)CN(Cc2ccccc2)C1=S,3.51%
2,COc1ccc(N(CC(=O)Nc2ccc(F)c(F)c2)S(=O)(=O)c2c(C)[nH]c(=O)[nH]c2=O)cc1,0.84%
3,COc1ccc2c(C)cc(SCC(=O)NCC3CCCO3)nc2c1 (stereo not given),4.79%
4,CCn1ccnc1CN1CCCC(C(=O)c2ccc3c4c(cccc24)CC3)C1 (stereo not given),8.92%
5,Clc1cccc(-c2nc3nc4ccccc4nc3n2Cc2ccco2)c1,17.8%
6,COc1ccc(-c2oc3ncn(Cc4ccco4)c(=N)c3c2-c2ccc(OC)cc2)cc1,7.98%
7,CC(C)n1c(NCc2c[nH]c3ccccc23)nc2ccccc21,1.92%
8,CC(C)N1CCC(NC(=O)Nc2ccccc2)CC1,0%
9,COc1ccc(CCNC(=O)CCC(=O)NC2CCCCC2)cc1OC,0.12%
10,CCc1ccc(-c2cc(C(=O)NN3CCN(C)CC3)c3ccccc3n2)cc1,0.75%
11,CCOC(=O)c1ccn(-c2nc(-c3ccco3)cc(C(F)(F)F)n2)n1,10.6%
12,COc1ccc(C2NC(=O)c3ccccc3N2)cc1 (stereo not given),67% (active)
13,OCC[C@H]1C[C@H](O)[C@@H](O)[C@]2(CCc3ccccc3O2)O1,-1.81%
14,NS(=O)(=O)c1ccc(N2C(=O)C3C4CC(C(Br)C4Br)C3C2=O)cc1 (stereo not given),2.97%
15,CC(C)C(NS(=O)(=O)c1cccs1)C(=O)Nc1nc(C(C)(C)C)cs1 (stereo not given),2.98%
16,O=C(CCS(=O)(=O)c1ccccc1Cl)Nc1ccc(S(=O)(=O)Nc2ncccn2)cc1,-1.51%
17,O=C(N/N=C/c1cccc2cccnc12)[C@H]1C[C@@H]1c1ccccc1,-0.16%
18,CC(=O)c1ccc(NC(=O)CSc2nc3ccccc3c(=O)n2CCCN2CCOCC2)cc1,-0.35%
19,Cc1ccc2nc(-c3cccnc3)c(NC3CCCC3)n2c1,2.23%
20,O=C(Cc1ccc(F)cc1)NC1CCCC1,-0.93%
21,O=C(O)c1ccccc1-c1cccc2nncn12,4.68%
22,Cc1ccc(S(=O)(=O)N2CC(=O)Nc3ccccc32)cc1C,-0.25%
23,CCn1c(=N)c(C(=O)NCCCOC)cc2c(=O)n3cccc(C)c3nc21,"661% [above what the read-out allows, likely interference] (active)"
24,Cc1ccc2c(C)c(C(=O)N3CCC(N4CCC(C(=O)NC5CC5)CC4)CC3)oc2c1,1.31%

row,SMILES,inhibition
1,Cc1cc(C)c2nc(-c3ccco3)cc(C(=O)O)c2c1,105% (active)
2,COc1ccccc1N1N=C(c2cccs2)CC1c1ccccc1 (stereo not given),39.5% (active)
3,COc1ccccc1NC(=O)COC(=O)CNC(=O)C1CCCCC1,2.67%
4,O=C(Cc1coc2ccc3ccccc3c12)NCc1cccs1,0.72%
5,Cc1cc(-c2cccs2)nc(-n2cccc2)n1,2.52%
6,CCCCNC(=O)c1onc(CSc2cccc(OC)c2)c1C(=O)O,1.62%
7,CC(C)n1ncc2c(C(=O)NCc3ccccc3CN(C)C)cc(C3CC3)nc21,29.8% (active)
8,CC1=C(C(=O)N(C(C)C)C(C)C)CC(CC(=O)NCCCCc2ccccc2)C(=O)N1CCC1=CCCCC1 (stereo not given),-1.08%
9,OC(c1nnc(-c2ccccc2)o1)c1cccs1 (stereo not given),-4.15%
10,Cc1ccccc1N1CCN(CCCN2C(=O)C3CCCCN3C2=O)CC1 (stereo not given),0.31%
11,Cc1cc(OCC(=O)NCC(O)c2ccccc2)c2c(C)c(C)c(=O)oc2c1 (stereo not given),66.1% (active)
12,Cc1ccc2nc(-c3ccc(Br)cc3)cn2c1,4.66%
13,CC(C)N(Cc1nnc(-c2ccccc2Br)o1)C(=O)c1cc(Cl)nc2ccccc12,2.07%
14,COc1ccc(CCNC(=O)/C(C#N)=C2\N=C(NC(=O)c3cccs3)c3ccccc32)cc1,-0.53%
15,Cc1ccc2c(cnn2C(=O)CCC(=O)NC2CCCC2)c1,2.86%
16,CN(Cc1ccccc1)C(=O)C1CCCN(c2ncnc3c2nc2n3CCCCC2)C1 (stereo not given),0.44%
17,COCCNC(=O)c1onc(CSc2cccc(C)c2)c1C(=O)O,1.01%
18,CC(=O)c1cnn(-c2cc(Oc3ccc(F)cc3)ncn2)c1C,2.98%
19,CCN(CC)c1ccc2cc(C(=O)O)c(=O)oc2c1,36.2% (active)
20,COc1ccc(C2CC(c3cccs3)=NN2c2ccc(F)cc2)cc1OC (stereo not given),27.2% (active)
21,CC1CCN(CC(=O)Nc2nccs2)CC1,-1.23%
22,CN(CCc1ccccn1)C(=O)c1ccc(OC2CCN(Cc3ccccn3)CC2)cc1,3.08%
23,COc1ccc(C(C(=O)NC2CCCCC2)N(C(=O)Cc2c[nH]c3ccccc23)c2ccccc2)cc1OC (stereo not given),-0.54%
